Bioassay records: PubChem, several laboratories
tim23-1 inh: inhibits growth of tim23-1 mutant yeast; AID 463212; actives 1.3% (n = 330,000); S. cerevisiae tim23-1 growth, BacTiter-Glo luminescence, 24 h; inhibition, % at 20 µM;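 active means growth inhibition of the mutant yeast at or above 50%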;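 further: temperature-sensitive mutant grown at 25 °C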
tim10-1 inh: tim10-1 yeast growth inhibition; actives 2.2% (n = 330,000); S. cerevisiae tim10-1 ts strain growth, BacTiter-Glo, 24 h; inhibition, % at 20 µM;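 active means inhibition of at least 40%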;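 further: mutant grown at 25 °C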
SKKanGAS inh: SKKanGAS growth inhibition. S. pyogenes SKKanGAS, kanamycin growth, BacTiter-Glo, 6 h. inhibition, % at 7.5 µM. actives 1.3% (n = 300,000). AID 1662;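 active means mean replicate score, as percent of positive control median, at least 50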;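 further: strain carries kanamycin resistance gene driven by streptokinase promoter and grows in 40 µg/ml kanamycin; loss of luminescence reflects streptokinase promoter inhibition or plain growth inhibition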
TIM10 inh: TIM10 yeast growth inhibition | S. cerevisiae TIM10 strain growth, BacTiter-Glo luminescence, 24 h | inhibition, % at 10 µM | actives 1.4% (n = 330,000) | AID 463195;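 active means inhibition of 40% or more at the single tested concentration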;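 further: wild-type TIM10 isogenic control strain grown at permissive 25 °C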
PfHsp90 set2: reduces growth (ATP signal) of yeast expressing P. falciparum Hsp90; S. cerevisiae expressing PfHsp90, BacTiter-Glo ATP, 48 h; yeast lacking PDR1 and PDR3 efflux regulators; inhibition, % at 9.4 µM; actives 0.32% (n = 310,000); AID 504621;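 active means every replicate shows inhibition above about 80%, whatever the replicate mean, limit read from the data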
tim10 confirm: TIM10 yeast growth inhibition, confirmed. shares compounds with TIM10 inh. S. cerevisiae tim10 strain growth, BacTiter-Glo luminescence, 24 h. inhibition, % at 10 µM. actives 63% (n = 4,600);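 active means inhibition of yeast growth at or above a set limit in either of two replicates at 10 µM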; further: this counterscreen used the strain with wild-type TIM10
Hits are given with their value. The list is not random: actives were taken first. Their share in the collection is about 4.4%.

Results for Cc1ccc2[nH]cc(C(=O)CN3CCN(C)CC3)c2c1 ?
tim23-1 inh: inactive; tim10-1 inh: inactive; SKKanGAS inh: inactive; TIM10 inh: inactive; PfHsp90 set2: inactive

What do the screens show for `Cc1cccc(NC(=S)N2CCCCCC2)c1C`?
tim23-1 inh: inactive; tim10-1 inh: inactive; TIM10 inh: inactive; PfHsp90 set2: inactive

What do the screens show for `CC1=CC(C)(C)N(C(=O)c2ccccc2)c2ccc(C)cc21`?
tim23-1 inh: inactive; tim10-1 inh: inactive; SKKanGAS inh: 63; TIM10 inh: 46; PfHsp90 set2: inactive; tim10 confirm: inactive

What do the screens show for `COc1ccc(-c2cc(C(F)F)n3ncc(C(=O)NCC4CCCO4)c3n2)cc1` (stereo unspecified)?
tim23-1 inh: inactive; tim10-1 inh: inactive; SKKanGAS inh: inactive; TIM10 inh: 45; PfHsp90 set2: inactive; tim10 confirm: 34

What do the screens show for `C=C[C@@H]1c2cc(C)ccc2N(S(=O)(=O)c2ccc(C)cc2)[C@H](c2ccccc2C(F)(F)F)C1(C#N)C#N`?
tim23-1 inh: inactive; tim10-1 inh: inactive; TIM10 inh: inactive; PfHsp90 set2: inactive

How did Cc1ccc(S(=O)(=O)N(C)c2ccc(C(=O)NCc3cccnc3)cc2)cc1 do in these assays?
tim23-1 inh: inactive; tim10-1 inh: inactive; SKKanGAS inh: inactive; TIM10 inh: inactive; PfHsp90 set2: inactive

How did NNc1nc(Nc2ccc([N+](=O)[O-])cc2)nc(N2CCCCCC2)n1 do in these assays?
tim23-1 inh: inactive; tim10-1 inh: inactive; SKKanGAS inh: 82; TIM10 inh: 97; PfHsp90 set2: inactive; tim10 confirm: inactive

Results for Cc1cc(C)c(C#N)c(N2CCN(Cc3ccccc3)CC2)n1 ?
tim23-1 inh: inactive; tim10-1 inh: inactive; SKKanGAS inh: inactive; TIM10 inh: inactive; PfHsp90 set2: inactive

What do the screens show for `Cc1ccc(-c2[nH]nc3c2C(c2ccoc2)C(C#N)=C(N)O3)cc1C` (stereo unspecified)?
tim23-1 inh: inactive; tim10-1 inh: inactive; SKKanGAS inh: inactive; TIM10 inh: 41; PfHsp90 set2: inactive; tim10 confirm: inactive

What do the screens show for `Fc1ccc(-c2cc3nc4c(c(N5CCOCC5)n3n2)CCCC4)cc1`?
tim23-1 inh: inactive; tim10-1 inh: inactive; SKKanGAS inh: inactive; TIM10 inh: inactive; PfHsp90 set2: inactive

What do the screens show for `O=c1oc2c3c4c(cc2c2c1CCC2)OCCN4CCC3`?
tim23-1 inh: inactive; tim10-1 inh: inactive; TIM10 inh: 41; PfHsp90 set2: inactive; tim10 confirm: inactive

Results for CCc1ccccc1NC(=O)C1CCCN(S(=O)(=O)c2ccc3c(c2)CC(C)N3C(C)=O)C1 (stereo unspecified) ?
tim23-1 inh: inactive; tim10-1 inh: inactive; SKKanGAS inh: inactive; TIM10 inh: inactive; PfHsp90 set2: inactive

How did Cc1ccc2oc(=O)c3cc(C(=O)NCCCN4CCc5ccccc5C4)sc3c2c1 do in these assays?
tim23-1 inh: inactive; tim10-1 inh: inactive; SKKanGAS inh: inactive; TIM10 inh: 55; PfHsp90 set2: inactive; tim10 confirm: inactive

How did COC(=O)C1=C(C)N(c2ccc(C)c(C)c2)/C(=C/c2ccco2)C1=O do in these assays?
tim23-1 inh: inactive; tim10-1 inh: inactive; SKKanGAS inh: inactive; TIM10 inh: 48; PfHsp90 set2: inactive; tim10 confirm: 47

How did CN(Cc1cccs1)C(=O)c1ccc(S(=O)(=O)N2CCCCC2)cc1 do in these assays?
tim23-1 inh: inactive; tim10-1 inh: inactive; SKKanGAS inh: inactive; TIM10 inh: inactive; PfHsp90 set2: inactive

Results for CCc1ccc(CNC(=O)CCc2cn(C)c3ccccc23)cc1 ?
tim23-1 inh: inactive; tim10-1 inh: inactive; SKKanGAS inh: inactive; TIM10 inh: inactive; PfHsp90 set2: inactive

How did COc1ccc(OC)c(C2=Nn3c(nnc3C3CCCCC3)SC2)c1 do in these assays?
tim23-1 inh: inactive; tim10-1 inh: inactive; SKKanGAS inh: inactive; TIM10 inh: inactive; PfHsp90 set2: inactive

What do the screens show for `CCC(C)Sc1cccc(-c2nc3ccc(C)cn3c2NC2CCCCC2)c1` (stereo unspecified)?
tim23-1 inh: inactive; tim10-1 inh: inactive; SKKanGAS inh: inactive; TIM10 inh: inactive; PfHsp90 set2: inactive

Results for O=C(C1CCCN(S(=O)(=O)c2ccc(Cl)cc2)C1)N(Cc1cccs1)C1CC1 (stereo unspecified) ?
tim23-1 inh: inactive; tim10-1 inh: inactive; SKKanGAS inh: inactive; TIM10 inh: 43; PfHsp90 set2: inactive; tim10 confirm: inactive

How did O=C(Nc1ccc2c(c1)CCC2)c1cc2ccccc2o1 do in these assays?
tim23-1 inh: inactive; tim10-1 inh: inactive; SKKanGAS inh: inactive; TIM10 inh: 56; PfHsp90 set2: inactive; tim10 confirm: inactive

How did O=C(NCCC1=CCCCC1)c1cnccn1 do in these assays?
tim23-1 inh: inactive; tim10-1 inh: inactive; SKKanGAS inh: inactive; TIM10 inh: inactive; PfHsp90 set2: inactive

What do the screens show for `CCOC(=O)N1CCN(C(=O)c2ccc3c(c2)sc2nc(-c4ccccc4)cn23)CC1`?
tim23-1 inh: inactive; tim10-1 inh: inactive; SKKanGAS inh: inactive; TIM10 inh: 45; PfHsp90 set2: inactive; tim10 confirm: 53

How did C(=N\Nc1nc2ccccc2[nH]1)/c1cccs1 do in these assays?
tim23-1 inh: inactive; tim10-1 inh: inactive; SKKanGAS inh: inactive; TIM10 inh: inactive; PfHsp90 set2: inactive

How did CCOC(=O)c1ccc(S(=O)(=O)N2CCN(C3CC(=O)N(c4ccccc4C(F)(F)F)C3=O)CC2)cc1 (stereo unspecified) do in these assays?
tim23-1 inh: inactive; tim10-1 inh: inactive; TIM10 inh: inactive; PfHsp90 set2: inactive

Results for N#C/C(=N\Nc1cc(Cl)cc(Cl)c1)c1nnc2n1CCCCC2 ?
tim23-1 inh: inactive; tim10-1 inh: inactive; SKKanGAS inh: inactive; TIM10 inh: 41; tim10 confirm: inactive

Results for CCOC(=O)c1cnc2ccc(C(=O)OC)cc2c1Nc1ccc2c(c1)OCCO2 ?
tim23-1 inh: inactive; tim10-1 inh: inactive; SKKanGAS inh: inactive; TIM10 inh: inactive; PfHsp90 set2: inactive

What do the screens show for `CC1Cc2cc(/C(O)=C3/C(=O)C(=O)N(CCCn4ccnc4)C3c3ccc(Br)cc3)ccc2O1` (stereo unspecified)?
tim23-1 inh: inactive; tim10-1 inh: inactive; SKKanGAS inh: inactive; TIM10 inh: inactive; PfHsp90 set2: inactive

How did Cc1cc(C)cc(C(=O)OCC(=O)NC(=O)NC2CCCC2)c1 do in these assays?
tim23-1 inh: inactive; tim10-1 inh: inactive; TIM10 inh: 96; PfHsp90 set2: inactive; tim10 confirm: inactive

How did O=C(COc1ccccc1)N=C1SC2CS(=O)(=O)CC2N1c1ccccc1 (stereo unspecified) do in these assays?
tim23-1 inh: inactive; tim10-1 inh: inactive; SKKanGAS inh: inactive; TIM10 inh: 97; PfHsp90 set2: inactive; tim10 confirm: inactive

What do the screens show for `COc1cc(NC(=O)c2cccs2)ccc1NC(=O)c1ccco1`?
tim23-1 inh: inactive; tim10-1 inh: inactive; SKKanGAS inh: inactive; TIM10 inh: 47; PfHsp90 set2: inactive; tim10 confirm: inactive

What do the screens show for `CN(C)c1nc(SCC(=O)Nc2ccccc2)nc(N2CCOCC2)n1`?
tim23-1 inh: inactive; tim10-1 inh: inactive; SKKanGAS inh: inactive; TIM10 inh: inactive; PfHsp90 set2: inactive

Results for Oc1ccc(-c2nc3ccc4ccccc4c3c3c2CCC3)cc1O ?
tim23-1 inh: inactive; tim10-1 inh: inactive; SKKanGAS inh: inactive; TIM10 inh: 41; PfHsp90 set2: 98; tim10 confirm: 36
